From PubChem BioAssay (Tox21) come the findings set out here.

A number with no mark means an inactive call. Records with an inconclusive call do not appear. Activity calls are given as the source filed them. Unless noted, the call rests on the fitted dose curve.

Assay [1] has as its target Gonadotropin-releasing hormone receptor (Homo sapiens) (UniProt P30968). The assay can be described thus: Human gonadotropin-releasing hormone receptor (GnRHR) small molecule agonists, calcium flux assay in GnRHR-HEK293 cells (AID 1920063). Further: nearly all actives have a fitted effect of over 35% in size. In a few lines:
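Stable human GnRHR HEK293 line. 18 h plating, then calcium dye for 1 h at 37 C. Agonist-mode compound addition from DMSO stocks; fluorescence monitored 3 min.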
A general note: A change in cytosolic calcium serves as a functional read-out for many receptors and channels.

Assay [2] deals with KiSS-1 receptor (Homo sapiens) (UniProt Q969F8). Nature of the assay: Human kisspeptin (KISS1R) small molecule agonists, calcium flux assay in KISS1R-HEK293 cells (AID 1920064; active means well fitted activation curve with a large enough effect in the repeat runs). In a few lines:
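After overnight (18 h) culture at 37 C/5% CO2, human KISS1R-HEK293 cells received calcium dye for 1 h, then test compound; emission at 540 nm (excitation 480 nm) was tracked for 3 min.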

Assay [3] is described as follows: G protein-coupled receptor (GPCR) small molecule agonists, calcium flux assay: HEK293 wild type cell line counter screen (AID 1920065). Further: potency means the concentration at half of the fitted maximal effect. The method, boiled down:
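Following 18 h incubation at 37 C/5% CO2, plates got calcium dye for 1 h; compounds, ATP or DMSO were then pinned in and fluorescence followed kinetically (480/540 nm).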

Assay [4] can be described thus: p53 small molecule agonists, cell-based qHTS assay with human liver microsomes (AID 1963577).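 Further: p53 response element beta-lactamase reporter cells with liver microsomes plus NADPH.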 In a few lines: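 p53RE-bla cells; 5 h settle, 37 C/5% CO2; cpd + HLM 0.5 mg/mL + NADPH 0.5 mg/mL (final); 16 h 37 C; LiveBLAzer 2 h RT dark; fluorescence readout.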
On the technique in general: Quantitative high-throughput screening tests each substance at several concentrations.

Assay [5] can be described thus: p53 small molecule agonists, cell-based qHTS assay with rat liver microsomes (AID 1963578). The method, boiled down: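 Rat liver microsome activation: microsomes 0.5 mg/mL, NADPH 0.5 mg/mL final; p53RE-bla cells, 16 h 37 C; LiveBLAzer readout, 2 h RT dark.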
Assay [6] in a line: p53 small molecule agonists, cell-based qHTS assay with human liver microsomes: qHTS cell viability counter screen (AID 1963579). Further: nearly all actives have a fitted effect of over 45% in size. The method, boiled down: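 Luminescent CellTiter-Glo read-out, 30 min at room temperature, gauged cytotoxicity in p53RE-bla cells exposed 16 h at 37 C to DMSO-dissolved compounds with metabolic activation by human liver microsomes and NADPH, each 0.5 mg/mL final.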

The nature of assay [7]: p53 small molecule agonists, cell-based qHTS assay with rat liver microsomes: qHTS cell viability counter screen (AID 1963580). Further: nearly all actives have a fitted effect of over 45% in size. Further: potency means the concentration at half of the fitted maximal effect. In a few lines:
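Rat liver microsome (0.5 mg/mL final) and NADPH (0.5 mg/mL final) co-incubation with compounds for 16 h at 37 C on HCT-116 p53RE-bla cells; cytotoxicity taken from intracellular ATP luminescence.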

Assay [8] can be described thus: p53 small molecule agonists, cell-based qHTS assay: qHTS cell viability counter screen (AID 1963581). Further: nearly all actives have a fitted effect of over 45% in size. In a few lines: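 qHTS counter screen: 16 h compound exposure at 37 C of p53RE-bla HCT-116 cells (4,000 per well, seeded 5 h prior), cell viability by ATP luminescence.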
Assay [9] addresses 5-hydroxytryptamine receptor 2A (Homo sapiens) (UniProt P28223). Nature of the assay: 5-hydroxytryptamine receptor 2A (HTR2A) small molecule antagonists, cell-based qHTS assay (AID 1963586). Further: nearly all actives have a fitted effect of over 45% in size. Further: potency means the concentration at half of the fitted maximal effect. In a few lines: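 CHO cells stably expressing human HTR2A were plated for 18 h at 37 C, then loaded with calcium dye for 1 h. Compounds were preincubated 5 min at room temperature before DOI (4 nM solution) was added. Kinetic fluorescence was read for 3 min.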

The target is the same in assay [10]. The assay can be described thus: 5-hydroxytryptamine receptor 2A (HTR2A) small molecule agonists, cell-based qHTS assay (AID 1963587). Further: nearly all actives have a fitted effect of over 30% in size. Further: potency means the concentration at half of the fitted maximal effect. In a few lines:
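Kinetic calcium-flux fluorescence (2 min, 1 sec intervals) after compound addition in agonist mode. HTR2A-CHO cells were cultured 18 h, then dye-loaded 1 h at 37 C.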

Assay [11] deals with Muscarinic acetylcholine receptor M1 (Homo sapiens) (UniProt P11229). The assay can be described thus: Cholinergic receptor muscarinic 1 (CHRM1) small molecule antagonists, cell-based qHTS assay (AID 1963588). Further: nearly all actives have a fitted effect of over 40% in size. In a few lines:
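Compounds were tested at 15 concentrations in three independent runs. Dye-loaded CHRM1-CHO cells were exposed 5 min at room temperature before stimulation by acetylcholine added at 50nM. Intracellular calcium was read kinetically on FDSS for 3 min.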

Assay [12] can be described thus: cAMP Responsive Elements (CRE) small molecule agonists, cell-based qHTS assay (AID 1963590). In a few lines:
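Test agents in DMSO were incubated 3 h at 37 C/5% CO2 with CRE-bla HEK 293T cells seeded 18 h earlier; LiveBLAzer B/G FRET substrate was added and read after 2 h at room temperature.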

Assay [13] has as its target Beta-2 adrenergic receptor (Homo sapiens) (UniProt P07550). Nature of the assay: Adrenergic beta2 receptor (ADRB2) small molecule antagonists, cell-based qHTS assay (AID 1963592). Further: series mostly up to about 92 µM; nearly all actives have a fitted effect of over 50% in size. The method, boiled down:
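Assay format: CHO-ADRB2 cells, 18-20hr seeding at 37C/5% CO2, then compound plus 1nM isoproterenol agonist mix for 0.5hr RT. Homogeneous time-resolved fluorescence cAMP detection after 1hr, expressed as 665/615 nm ratio.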

The target is the same in assay [14]. The assay can be described thus: Adrenergic beta2 receptor (ADRB2) small molecule agonists, cell-based qHTS assay (AID 1963593).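 Further: CHO cells stably overexpressing human ADRB2.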 The method, boiled down: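 CHO cells stably over-expressing ADRB2 were plated overnight at 37C, then dosed with compounds plus a stimulation mix containing 100uM IBMX and 25uM Ro-20-1724 for 0.5hr at room temperature. cAMP was measured by HTRF competition, 1hr.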

In assay [15] the target is D(2) dopamine receptor (Homo sapiens) (UniProt P14416). The assay can be described thus: Dopamine D2 receptor (DRD2) small molecule agonists, cell-based qHTS assay (AID 1963594). Further: nearly all actives have a fitted effect of over 35% in size. In a few lines:
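cAMP accumulation in DRD2-HEK293 cells measured by HTRF after 1 h detection; compounds added 10 min before NKH477 (200nM […]) forskolin-analogue stimulation, 30 min at room temperature, with Ro20-1724 present at 0.1 mM final.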

Assay [16] in a line: p53 small molecule agonists, cell-based qHTS assay (AID 1963582; active means well fitted activation curve with a large enough effect in the signal ratio in the repeat runs, not every such curve was filed as active; the % refers to the signal ratio). The method, boiled down:
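Measured: fluorescence from cleaved LiveBLAzer substrate. System: p53RE-bla cells, 16 h compound treatment at 37 C, 2 h substrate step at room temperature.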

Assay [17] addresses Muscarinic acetylcholine receptor M1 (Homo sapiens) (UniProt P11229). The assay can be described thus: Cholinergic receptor muscarinic 1 (CHRM1) small molecule agonists, cell-based qHTS assay (AID 1963589). Further: nearly all actives have a fitted effect of over 35% in size. The method, boiled down:
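Kinetic fluorescence (1 s intervals) of calcium-sensitive dye in human M1 CHO cells after compound addition; cells pre-incubated 18 h at 37 C/5% CO2 and dye-loaded 1 h.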

A short description of assay [18]: cAMP Responsive Elements (CRE) small molecule antagonists, cell-based qHTS assay (AID 1963591; active means well fitted inhibition curve with a large enough effect in the signal ratio in the repeat runs, not every such curve was filed as active; the % refers to the signal ratio). In a few lines:
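Reporter line CRE-bla HEK 293T in dialyzed-FBS DMEM; cells preincubated 18 h, treated 3 h with compound plus NKH477 (0.25 uM final); LiveBLAzer FRET, 2 h RT.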

For assay [19], the target named is D(2) dopamine receptor (Homo sapiens) (UniProt P14416). Nature of the assay: Dopamine D2 receptor (DRD2) small molecule antagonists, cell-based qHTS assay (AID 1963595; active means well fitted inhibition curve with a large enough effect in the signal ratio in the repeat runs, with a control signal flat; the % refers to the signal ratio). In a few lines: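 HEK293 cells stably expressing DRD2, preincubated with 0.1 mM Ro20-1724 and compounds 10 min, were stimulated with 200 nM NKH477 plus 12 nM quinpirole for 30 min at room temperature; cAMP measured by HTRF (665/620 nm).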
Sequence of D(2) dopamine receptor (Homo sapiens) (P14416 whole entry, looked up): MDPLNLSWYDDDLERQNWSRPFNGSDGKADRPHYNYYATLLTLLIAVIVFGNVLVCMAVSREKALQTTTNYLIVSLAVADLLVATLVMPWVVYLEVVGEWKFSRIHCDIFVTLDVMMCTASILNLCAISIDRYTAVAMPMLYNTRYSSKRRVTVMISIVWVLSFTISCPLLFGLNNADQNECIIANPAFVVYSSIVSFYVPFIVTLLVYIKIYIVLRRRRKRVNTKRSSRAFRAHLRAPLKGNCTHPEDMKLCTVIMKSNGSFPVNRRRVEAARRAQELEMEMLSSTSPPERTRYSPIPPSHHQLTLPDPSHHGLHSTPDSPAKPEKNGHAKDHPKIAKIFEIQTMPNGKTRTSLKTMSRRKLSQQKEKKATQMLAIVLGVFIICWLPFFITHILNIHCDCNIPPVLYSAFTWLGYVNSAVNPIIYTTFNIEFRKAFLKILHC
On the % scale 0 is the no-effect control and ±100 the full control effect.

Sequence of Gonadotropin-releasing hormone receptor (Homo sapiens) (P30968 whole entry, looked up): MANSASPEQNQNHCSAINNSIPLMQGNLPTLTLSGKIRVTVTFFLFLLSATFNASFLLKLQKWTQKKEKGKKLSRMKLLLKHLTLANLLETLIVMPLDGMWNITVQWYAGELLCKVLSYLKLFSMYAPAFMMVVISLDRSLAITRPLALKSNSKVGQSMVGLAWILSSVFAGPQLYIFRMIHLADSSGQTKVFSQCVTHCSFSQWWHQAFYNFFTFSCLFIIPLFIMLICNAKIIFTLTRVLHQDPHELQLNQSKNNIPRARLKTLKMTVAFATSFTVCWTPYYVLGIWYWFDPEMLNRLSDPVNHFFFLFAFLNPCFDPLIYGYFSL
Sequence of Muscarinic acetylcholine receptor M1 (Homo sapiens) (P11229 whole entry, looked up): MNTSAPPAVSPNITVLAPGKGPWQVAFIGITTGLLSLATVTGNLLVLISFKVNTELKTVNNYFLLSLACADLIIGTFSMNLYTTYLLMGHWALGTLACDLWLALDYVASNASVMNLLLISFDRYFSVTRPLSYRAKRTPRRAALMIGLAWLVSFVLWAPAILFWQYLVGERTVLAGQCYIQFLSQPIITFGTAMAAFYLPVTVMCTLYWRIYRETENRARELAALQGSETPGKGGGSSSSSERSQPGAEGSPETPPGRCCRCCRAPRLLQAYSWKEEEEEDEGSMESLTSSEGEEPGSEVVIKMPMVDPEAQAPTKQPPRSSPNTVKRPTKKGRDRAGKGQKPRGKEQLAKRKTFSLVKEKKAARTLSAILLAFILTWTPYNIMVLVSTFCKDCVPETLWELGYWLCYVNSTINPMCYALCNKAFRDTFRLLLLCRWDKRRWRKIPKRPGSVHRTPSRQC
Sequence of KiSS-1 receptor (Homo sapiens) (Q969F8 whole entry, looked up): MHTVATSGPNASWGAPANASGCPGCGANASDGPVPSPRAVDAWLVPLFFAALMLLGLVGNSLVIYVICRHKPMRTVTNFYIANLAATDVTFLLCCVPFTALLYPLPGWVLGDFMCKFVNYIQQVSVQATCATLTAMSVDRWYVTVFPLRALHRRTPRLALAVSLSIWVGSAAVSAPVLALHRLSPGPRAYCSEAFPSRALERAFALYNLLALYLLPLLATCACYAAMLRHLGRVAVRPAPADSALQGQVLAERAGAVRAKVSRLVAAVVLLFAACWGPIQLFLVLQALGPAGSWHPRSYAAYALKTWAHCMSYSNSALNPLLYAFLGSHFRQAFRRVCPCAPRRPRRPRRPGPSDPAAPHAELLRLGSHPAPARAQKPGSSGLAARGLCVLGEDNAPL
Sequence of Beta-2 adrenergic receptor (Homo sapiens) (P07550 whole entry, looked up): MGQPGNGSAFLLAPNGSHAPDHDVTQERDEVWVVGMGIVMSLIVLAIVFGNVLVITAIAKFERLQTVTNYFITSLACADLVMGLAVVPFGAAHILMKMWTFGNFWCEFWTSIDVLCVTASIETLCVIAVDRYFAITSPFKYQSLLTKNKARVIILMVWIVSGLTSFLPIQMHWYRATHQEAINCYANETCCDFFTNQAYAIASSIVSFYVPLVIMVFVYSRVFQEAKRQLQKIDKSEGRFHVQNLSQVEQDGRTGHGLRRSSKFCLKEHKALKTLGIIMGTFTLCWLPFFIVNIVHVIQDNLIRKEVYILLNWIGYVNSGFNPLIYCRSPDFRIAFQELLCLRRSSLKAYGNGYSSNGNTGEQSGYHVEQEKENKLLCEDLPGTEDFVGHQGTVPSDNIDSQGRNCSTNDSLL
Sequence of 5-hydroxytryptamine receptor 2A (Homo sapiens) (P28223 whole entry, looked up): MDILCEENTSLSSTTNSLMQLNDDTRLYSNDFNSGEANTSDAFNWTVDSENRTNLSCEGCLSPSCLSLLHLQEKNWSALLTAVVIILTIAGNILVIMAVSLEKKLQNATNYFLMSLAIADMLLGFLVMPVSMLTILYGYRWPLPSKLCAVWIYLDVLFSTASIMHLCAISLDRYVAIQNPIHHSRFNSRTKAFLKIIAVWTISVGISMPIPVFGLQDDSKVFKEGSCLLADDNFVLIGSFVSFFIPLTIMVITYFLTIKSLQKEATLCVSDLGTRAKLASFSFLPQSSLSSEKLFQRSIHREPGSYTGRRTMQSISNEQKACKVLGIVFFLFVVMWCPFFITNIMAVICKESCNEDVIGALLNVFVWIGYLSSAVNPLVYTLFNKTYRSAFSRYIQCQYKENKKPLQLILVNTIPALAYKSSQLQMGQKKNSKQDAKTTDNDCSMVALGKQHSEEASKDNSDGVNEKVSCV

`Cc1cccc(C)c1NC(=O)CN1CCN(CCCC(c2ccc(F)cc2)c2ccc(F)cc2)CC1`: the Potency result in assay [1], in assay [2], in assay [3], in assay [4], in [5] and in assay [6] was “inactive” in each case. Also, the Potency entry in assay [7], in assay [8], in [10], in [11], in assay [12] and in [13] was “inactive” throughout. The Potency entry in assay [14] and in assay [15] was “inactive” in each case. For the same molecule, in assay [9], the Potency is 8.18 µM (active).

Take `Cc1c(C(=O)O)cccc1[N+](=O)[O-]`: the Potency entry in assay [1], in assay [2], in assay [3], in [4], in assay [5] and in assay [7] was “inactive” in each case. Moreover, the Potency entry in assay [8], in assay [16], in assay [9], in assay [10], in assay [11] and in [17] was “inactive” each time. Besides, the Potency result in assay [12], in assay [18], in assay [13], in [15] and in assay [19] was “inactive” in each case.

Turning to `[O-][n+]1ccccc1SSc1cccc[n+]1[O-]`, the activity change in [1] is 17.2% [at 11.8 µM, hits give high values]. Also, the activation in assay [2] was 1.71% [at 15.8 µM]; in [4], -14.9% [at 13.5 µM]; in assay [5], -12.8% [at 13.6 µM]; in assay [17] it was 14.1% [at 15.8 µM]; in [12] it was -1.24% [at 19 µM]; in assay [14] it was 17.9% [at 19 µM]. Besides, the Potency was 4.65 µM (active) in [3], 0.547 µM (active) in assay [7] and 9.28 µM (active) in [10]. In [8], the activity change, negative = cytotoxicity is 8.83% [at 13.5 µM]. The activity, negative = inhibition in assay [11] was 9.35% [at 12.6 µM]. The activity change, negative = inhibition is 11.4% [at 19 µM] in assay [13] and -21.1% [at 18.9 µM] in assay [19].

For `NCCCOCCOCCOCCCN`, the Potency result in assay [1], in assay [2], in assay [3], in [4], in assay [5] and in [6] was “inactive” in each case. Moreover, the Potency entry in [7], in [8], in assay [9], in assay [10], in [11] and in assay [17] was “inactive” each time. Besides, the Potency result in assay [15] and in assay [19] was “inactive” each time.

For the molecule `Cc1onc(-c2c(Cl)cccc2Cl)c1C(=O)N[C@@H]1C(=O)N2[C@@H]1SC(C)(C)[C@@H]2C(=O)O`, the Potency result in [1], in [2], in assay [3], in assay [4], in [5] and in [7] was “inactive” each time. Moreover, the Potency entry in assay [8], in [9], in [10], in [11], in assay [17] and in assay [12] was “inactive” each time. Moreover, the Potency result in assay [18], in [14], in assay [15] and in assay [19] was “inactive” throughout.

On to `C[C@@H](c1ncncc1F)C(O)(Cn1cncn1)c1ccc(F)cc1F` (stereo partly specified), for which the Potency result in assay [1], in assay [2], in [3], in [4], in assay [5] and in assay [7] was “inactive” in each case. The Potency entry in [16], in assay [9], in assay [10], in assay [11], in [17] and in [13] was “inactive” throughout. In addition, the Potency result in assay [14], in assay [15] and in [19] was “inactive” each time.
